Measurements taken from PubChem BioAssay (NCATS).
Where “and” joins values, the source holds several entries; their conditions need not be identical. Identical values can stand only once. Results filed as inconclusive are left out. Unmarked numbers belong to inactive results. Calls of active or inactive are those of the source. Calls come from the whole dose curve; as a rule, active = well fitted cell-killing curve with a large enough effect; inconclusive = small, poorly fitted or top-dose-only effect, or effect the other way; inactive = no such curve, though single readings can be large or run the other way.

Assay: Viability qHTS for spleen associated tyrosine kinase inhibitor (SYKi) naive MV4-11 cells (AID 1963823); note: nearly all actives have a fitted effect of over 40% in size
Conditions: MV4-11 AML viability, CellTiter-Glo luminescence, 72 h; series mostly up to 45 µM; viability (% of control): at the top concentration
Outline: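 Compounds were dispensed acoustically onto plates, MV4-11 cells (SYKi-naive) added at 500 per well, and plates incubated 72 hr at 37 C. CellTiter-Glo was added and luminescence measured after 10 min.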
Potency is the fitted concentration of half-maximal effect.

| Compound | viability (% of control) | Potency |
| --- | --- | --- |
| CC(O)C(=O)O (stereo not given) | 57.4% |  |
| CC(C)(C(=O)O)c1ccc(C(O)CCCN2CCC(C(O)(c3ccccc3)c3ccccc3)CC2)cc1 (stereo not given) |  | inactive |
| O=C1NC(=O)/C(=C/c2ccc3nccc(-c4ccncc4)c3c2)S1 |  | 461 nM (active) and 372 nM (active) |
| OCCN1CCN(CCCN2c3ccccc3Sc3ccc(Cl)cc32)CC1 |  | 11.9 µM (active) |
| O=S(=O)(NCCNC/C=C/c1ccc(Br)cc1)c1cccc2cnccc12 |  | 5.17 µM (active) and 4.68 µM (active) |
| CC[C@@]1(O)C(=O)OCc2c1cc1n(c2=O)Cc2c-1nc1ccccc1c2/C=N/OC(C)(C)C |  | 0.0084 µM (active) |
| C[C@@H](Oc1cc(C(=O)Nc2ccc(C(=O)N3CCN(C)CC3)cc2)nnc1N)c1c(Cl)ccc(F)c1Cl |  | 1.66 µM (active) |
| CC(C)C[C@H](NC(=O)[C@H](Cc1ccccc1)NC(=O)OCc1ccccc1)C(=O)C=O |  | 23.5 µM (active) |
| CN(C)CCOc1ccc(-c2nc(-c3ccc4c(c3)CC/C4=N\O)c(-c3ccncc3)[nH]2)cc1 |  | 7.42 µM (active) |
| COc1cccc2c1C(=O)c1c(O)c3c(c(O)c1C2=O)C[C@@](O)(C(=O)CO)C[C@@H]3O[C@H]1C[C@H](N)[C@H](O)[C@H](C)O1 |  | 0.133 µM (active) |
| CCCCCCCCCCCCCCCC[N+](C)(C)CC |  | 0.299 µM (active) |
| CCCCC(CC)CNC(=O)CC(C)OC(=O)CCC(=O)O (stereo not given) | 76.2% |  |
| O=C1OC(COc2ccccc2[N+](=O)[O-])CC1Cc1ccccc1 (stereo not given) | 71.4% |  |
| CN(C)C(N)=NC(=N)N | 80.2% |  |
| COc1cc(C(N)=O)ccc1NC(=O)[C@@H]1N[C@@H](CC(C)(C)C)[C@@]2(C(=O)Nc3cc(Cl)ccc32)[C@H]1c1cccc(Cl)c1F |  | 5.9 µM (active) |
| CC(=O)O/N=C1\C(=O)N(Cc2cc(Cl)ccc2Cl)c2ccc(Cl)cc21 |  | 5.9 µM (active) |
| CCOC(=O)[C@H](CCc1ccccc1)N[C@@H](C)C(=O)N1[C@H](C(=O)O)C[C@@H]2CCC[C@@H]21 | 74.1% |  |
| CSc1ccc2c(c1)N(CCC1CCCCN1C)c1ccccc1S2 (stereo not given) |  | 15 µM (active) |

| Compound | viability (% of control) | Potency |
| --- | --- | --- |
| NC(=O)NNc1ccccc1 | 74.7% |  |
| CN(C)c1cc(NC(=O)CNC(C)(C)C)c(O)c2c1C[C@H]1C[C@H]3[C@H](N(C)C)C(=O)C(C(N)=O)=C(O)[C@]3(O)C(=O)C1=C2O | 76.1% |  |
| CCC1(c2cnc[nH]2)Cc2ccccc2C1 | 71.9% |  |
| CC(=O)Oc1cccc(O)c1 | 90.2% |  |
| Nc1ccc(C(=O)NCC(=O)O)cc1 | 78.9% |  |
| C[C@]12CC[C@@H]3c4ccc(O)cc4CC[C@H]3[C@@H]1CC[C@@H]2OC(=O)CCC1CCCC1 | 9.32% |  |
| Cc1cc2c(C(C)C)c(O)c(O)c(C=O)c2c(O)c1-c1c(C)cc2c(C(C)C)c(O)c(O)c(C=O)c2c1O |  | 6.61 µM (active) |
| Cc1cc(OCCCc2c3n(c4c(-c5c(C)nn(C)c5C)c(Cl)ccc24)[C@H](C)CN(c2cn(C)c4ccc(C(=O)O)cc24)C3=O)cc(C)c1Cl |  | 0.742 µM (active) |
| O=C(/C=C/c1ccc(/C=C/C(=O)Nc2ccc(C3=NCCN3)cc2)cc1)Nc1ccc(C2=NCCN2)cc1 | 73.8% [at 4.97 µM] |  |
| O=C1[C@H](CC[C@H](O)c2ccc(F)cc2)[C@@H](c2ccc(O)cc2)N1c1ccc(F)cc1 |  | 20.6 µM (active) and 20.9 µM (active) |
| c1cn2cc(-c3ccc4cn[nH]c4c3)nc(Nc3ccc(N4CCOCC4)cc3)c2n1 |  | 0.651 µM (active) |
| C[C@@H]1C[C@H]2[C@@H]3C[C@H](F)C4=CC(=O)C=C[C@]4(C)[C@@]3(F)[C@@H](O)C[C@]2(C)[C@@]1(O)C(=O)CO |  | 0.335 µM (active) |
| C[C@]12CCC3[C@@H](CC[C@H]4NC(=O)C=C[C@]34C)[C@@H]1CC[C@@H]2C(=O)Nc1cc(C(F)(F)F)ccc1C(F)(F)F (stereo not given in full) |  | 10.5 µM (active) |
| COc1cc(C(=O)O)ccc1NC(=O)[C@@H]1N[C@@H](CC(C)(C)C)[C@](C#N)(c2ccc(Cl)cc2F)[C@H]1c1cccc(Cl)c1F |  | 6.61 µM (active) |
| O=C(O)C[C@H](O)C[C@H](O)/C=C/c1c(C2CC2)nc2ccccc2c1-c1ccc(F)cc1 |  | 461 nM (active) and 525 nM (active) |
| NS(=O)(=O)c1cc2c(cc1C(F)(F)F)NC(Cc1ccccc1)NS2(=O)=O (stereo not given) | 87.4% |  |
| O=C(/C=C/c1cccc(S(=O)(=O)Nc2ccccc2)c1)NO |  | 563 nM (active) and 417 nM (active) |
